The values below come from PubChem BioAssay AID1918990 (ICCB-Longwood Screening Facility, Harvard Medical School, 2023).

Among all 29,000 compounds or so, about 85 (0.3%) were called active. The sample holds actives, similar compounds and a random draw of the others, so the mix is not that of the screen. Unmarked numbers belong to inactive results.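 How the source made its calls: active means replicate mean overnight rise in green fluorescent reporter signal, 3 or more SD over negative controls; inactive means the rest.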

The assay is described as follows: activators of Burkholderia fixLJ two-component system, primary screen, B. multivorans, GFP reporter (AID 1918990). The note with it: B. multivorans fixK-promoter GFP reporter, 18 h; hits give high values.
Regarding `COc1ccc(N(C)C(=O)C2CCN(S(=O)(=O)c3cc(Br)cc4c3N(C(C)=O)CC4)CC2)cc1`, the z-score was -1.87.
`CCC1CCCCN1S(=O)(=O)c1ccc(NC(=O)c2cc(=O)c3ccccc3o2)cc1` (stereo not given): the z-score is -1.59.
Next, `CC(=O)N1CCCCC1C(=O)Nc1cccc(-n2cccn2)c1` (stereo not given): -4.62; `CCOC(=O)c1c(NC(=O)COc2cc(C)ccc2C(C)C)sc(C)c1C`: -0.34; `Cc1cc(C(=O)NCc2nc(N)n[nH]2)c2c(C)nn(C)c2n1`: 0.15.
Turning to `Cn1c(=O)nc2n(-c3ccc(Br)cc3)c3cccc(Cl)c3cc-2c1=O`, the z-score was -1.2.
As to `CCC(=O)N1CCc2cc(S(=O)(=O)NC(Cc3ccccc3)C(=O)NCc3ccccc3)ccc21` (stereo not given), the z-score is -1.81.
As for `CCC(=O)N1CCc2cc(Br)cc(S(=O)(=O)CCC(=O)N3CCN(c4ccc(F)cc4)CC3)c21`, the z-score was 3.68 (active).
To `COc1ncccc1NC(=O)NCc1nncn1C1CCCCC1` belongs 0.26.
To `CCn1cc(C(=O)N(C)Cc2ccccc2)c(=O)c2cc(S(=O)(=O)N3CCCCCC3)ccc21` belongs -2.08; to `COc1cc(NS(=O)(=O)c2cccs2)cc(OC)c1`, -1.05.
To `COc1ccccc1CNC(=O)CCCn1c(=O)c2ccccc2n(CC(=O)Nc2ccc(C)cc2Cl)c1=O` belongs -1.06.
In the case of `COc1ccc(OCCCn2c(C3CC(=O)N(c4ccc(F)cc4)C3)nc3ccccc32)cc1` (stereo not given), the z-score was 0.64.
As to `COc1ccc(NC(=O)CNC(=O)Cn2ccc3ccccc3c2=O)c(OC)c1`, the z-score is -2.14.
Turning to `CCOc1ccc(N2CC(c3nc4ccccc4n3CCOc3ccc(OC)cc3)CC2=O)cc1` (stereo not given), the z-score was -4.05.
As to `Cc1cc(C(=O)NCCCc2nnc3ccccn23)nc(C)n1`, the z-score is -0.17.
For `CCOC(=O)c1ccc(N2C(=O)c3n[nH]c(C)c3C2c2ccc(O)c(OC)c2)cc1` (stereo not given), the z-score is -1.68.
In the case of `CN(C)C(=O)N1CCC(C(=O)NC2COCC2Cc2ccncc2)CC1` (stereo not given), the z-score was -2.62.
On to `CCOC(=O)c1cnc2c(C)cc(C)cc2c1Nc1ccc(N2CCOCC2)cc1`, for which the z-score is -0.2.
`Cc1cc(C)nc(CCNC(=O)N(Cc2ccncc2)CC2CCC(=O)N2)n1` (stereo not given): the z-score is 0.83.
Regarding `COc1cc2c(=O)c(S(=O)(=O)c3ccc(C(C)C)cc3)cn(Cc3ccccc3C)c2cc1OC`, the z-score was 0.3.
On to `O=C1N(Cc2ccccc2)c2ccc(Cl)cc2C1(O)c1c[nH]c2ccccc12` (stereo not given), for which the z-score was -2.44.
Next, `CCOC(=O)c1c(NC(=O)/C(C#N)=C/c2ccccc2)sc2c1CCC2`: -0.67; `CCOc1ccc2nc(N3CCC(C(=O)Nc4cc(C)ccc4C)CC3)sc2c1`: -0.96.
Regarding `Cc1nn(C)c2c1C(NC(=O)c1cc(CC(C)C)on1)CCC2` (stereo not given), the z-score was -0.15.
Consider `Nc1ccnc(N2CCCC(c3[nH]ncc3-c3ccc(F)cc3)C2)n1` (stereo not given), for which the z-score was -0.16.
Consider `CCn1c(=O)c(=O)n(CC)c2cc(N3CCCCC3)c(NC(=O)c3ccc(Cl)cc3)cc21`, for which the z-score is 15.3 (active).
For `Cc1c(C(=O)N2CCC3(CC2)OCCCC3O)n(C)c2ccccc12` (stereo not given), the z-score was -0.28.
For `CC(C)c1nnsc1C(=O)Nc1ccc(CC(=O)NC2CC2)cc1`, the z-score was -0.11.
Consider `COCC1C(NS(=O)(=O)c2ccc(F)cc2C)C2CCOC21` (stereo not given), for which the z-score was -0.38.
For `CCOC(=O)c1cc2c(=O)n3ccccc3nc2n(CCCOC)c1=NC(=O)C(C)(C)Oc1ccc(Cl)cc1`, the z-score is -0.51.
With `COc1cc(C(=O)N2CCC(O)(c3ccc(C)cn3)CC2)nc(OC)n1`, the z-score is -2.73.
On to `CCCS(=O)(=O)c1c(Nc2ccccc2C)sc(C(=O)c2ccccc2)c1N`, for which the z-score is 0.44.
`CNC(=O)c1cccc(NC(=O)CCCc2cccs2)c1C`: the z-score was -1.26.
As to `CCCNC(=O)CCn1nc(-c2ccccc2)c2ccccc2c1=O`, the z-score was -2.63.
As for `CCCCNC(=O)c1ccc2c(c1)NC(=O)C(C(C)C)N2` (stereo not given), the z-score is 0.08.
As to `COC(=O)c1ccccc1NS(=O)(=O)c1ccc2c(c1)CCCN2C(C)=O`, the z-score was -1.34.
In the case of `COc1cccc2c1C1(CCN(C(=O)c3ccccn3)CC1)OCC2`, the z-score was 0.69.
As for `Cc1cccc(C)c1OCC(=O)NC(Cc1c[nH]c2ccccc12)C(=O)O` (stereo not given), the z-score was 0.01.
`CCOC(=O)c1ccc(-c2ccc(/C=C(\C#N)C(=O)Nc3ccc(OCC)cc3)o2)cc1`: the z-score is 0.84.
Turning to `Cc1ccc(-n2nc(CO)c(C(=O)NCCc3ccccc3)n2)cc1`, the z-score was -0.78.
For the molecule `COc1ccc(-c2noc(CSc3nc(C)cc(=O)[nH]3)n2)cc1OC`, the z-score was -1.97.
As for `COc1ccc(-c2noc(CCC(=O)N(C)c3ccccc3C)n2)cc1`, the z-score was -1.83.
For `CC(Cn1cccn1)NC1CCN(C(=O)c2cccnc2)CC1` (stereo not given), the z-score is -2.
As to `Cc1ccc(C(=O)NCCc2nc(N)cc(=O)[nH]2)n1C(F)F`, the z-score was -0.52.
As for `CC1CCCCN1Cc1c(O)ccc2c(=O)c(-c3cccc(Cl)c3)c(C(F)(F)F)oc12` (stereo not given), the z-score is -3.67.
For `COCCCNC(=O)c1c(NC(=O)c2cc(=O)c3cc(C)c(C)cc3o2)sc2c1CCCC2`, the z-score was -0.42.
Next, `Cn1c(=O)c2c(nc(SCC(=O)Nc3ccc(F)cc3)n2Cc2ccc(Cl)cc2)n(C)c1=O`: -2.04.
`CCC(=O)N1CCc2cc(S(=O)(=O)CCC(=O)N3CCN(c4ccccc4F)CC3)ccc21`: the z-score is -1.64.
Regarding `CCC(=O)N1CCc2cc(Br)cc(S(=O)(=O)CCC(=O)NCCc3ccc(OC)c(OC)c3)c21`, the z-score is 2.58.
Consider `CCCOc1ccc(C2c3c(-c4ccccc4O)n[nH]c3C(=O)N2Cc2cccnc2)cc1` (stereo not given), for which the z-score is -1.98.
Next, `COc1cccc(CNC(=O)C2CCC(CNS(=O)(=O)c3cccs3)CC2)c1` (stereo not given): -0.11; `CCOC(=O)C1CCCN(C(=O)Cn2ncc3c(C)n(Cc4ccc(F)cc4)c(C)c3c2=O)C1` (stereo not given): 0.33; `Cn1nnnc1SCCNCc1ccc(Cl)c(Cl)c1`: -2.02.
To `CCOc1ccc(S(=O)(=O)N(CC(=O)NCCSCc2ccc(C)cc2)c2ccccc2)cc1` belongs -1.04.
